Experimental data from paper PMC4336329 (PLoS ONE, 2015).
Screen size: about 310,000 compounds; about 14,000 (4.5%) showed an effect of 50% or more. The effect is printed as a negative number. This excerpt belongs to a sample that is enriched for strong results.

The compounds below were run against human ether-à-go-go-related gene (hERG) potassium channel (human, UniProt Q12809) (assay: primary screen, population patch clamp on CHO cells stably expressing hERG; higher = less effect of the substance).
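Also: peak tail current of the secondary pulse compared with the same well before compound.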

Sequence of human ether-à-go-go-related gene (hERG) potassium channel (Q12809 whole entry, looked up): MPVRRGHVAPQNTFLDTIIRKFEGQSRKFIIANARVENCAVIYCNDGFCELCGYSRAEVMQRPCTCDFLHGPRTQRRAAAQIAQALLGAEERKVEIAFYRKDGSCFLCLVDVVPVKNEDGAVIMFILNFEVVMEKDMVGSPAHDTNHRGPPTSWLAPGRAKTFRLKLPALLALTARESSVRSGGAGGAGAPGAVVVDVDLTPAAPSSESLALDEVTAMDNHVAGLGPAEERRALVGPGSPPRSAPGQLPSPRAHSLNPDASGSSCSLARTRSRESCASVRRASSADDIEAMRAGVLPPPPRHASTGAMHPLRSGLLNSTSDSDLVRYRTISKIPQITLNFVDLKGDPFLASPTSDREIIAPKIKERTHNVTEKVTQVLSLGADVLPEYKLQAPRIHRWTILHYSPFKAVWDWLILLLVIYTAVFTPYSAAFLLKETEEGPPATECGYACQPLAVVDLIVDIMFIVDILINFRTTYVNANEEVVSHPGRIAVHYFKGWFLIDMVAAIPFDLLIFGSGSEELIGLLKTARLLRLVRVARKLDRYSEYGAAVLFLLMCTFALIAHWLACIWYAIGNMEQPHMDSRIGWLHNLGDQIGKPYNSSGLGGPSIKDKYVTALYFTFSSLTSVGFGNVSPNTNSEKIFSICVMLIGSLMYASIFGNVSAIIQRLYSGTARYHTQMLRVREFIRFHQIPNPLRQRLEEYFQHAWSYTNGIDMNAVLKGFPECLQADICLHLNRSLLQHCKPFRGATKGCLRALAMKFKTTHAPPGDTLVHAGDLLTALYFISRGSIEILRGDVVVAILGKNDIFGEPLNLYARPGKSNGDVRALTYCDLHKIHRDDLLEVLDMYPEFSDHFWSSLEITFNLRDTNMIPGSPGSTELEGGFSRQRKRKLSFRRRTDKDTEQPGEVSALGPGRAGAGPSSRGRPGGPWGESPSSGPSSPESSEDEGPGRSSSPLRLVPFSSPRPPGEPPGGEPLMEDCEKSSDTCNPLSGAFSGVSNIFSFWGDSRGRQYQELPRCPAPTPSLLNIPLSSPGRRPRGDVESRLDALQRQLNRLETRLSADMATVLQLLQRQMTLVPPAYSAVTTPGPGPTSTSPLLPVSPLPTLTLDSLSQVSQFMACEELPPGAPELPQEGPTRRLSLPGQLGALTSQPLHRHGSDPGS

Row | SMILES | hERG current change (%, negative = inhibition) at 10uM [%]
1 | COc1ccc(C2CC(=O)c3cnn(-c4nc(C)cc(C)n4)c3C2)cc1OC (centres unmarked) | -4.84
2 | CCOc1ccccc1CN1CCN(Cc2cc3ccccc3[nH]2)CC1CCO (centres unmarked) | -59.3
3 | Clc1ccc(CSc2nncn2-c2ccccn2)cc1 | -28.7
4 | CC(C)CN1CCC(=O)N([C@H](CN=[N+]=[N-])Cc2ccccc2)CC1 | -22.9
5 | O=C(c1ccc([N+](=O)[O-])s1)N1CCN(c2ccccc2)CC1 | -25.8
6 | O=C(NCc1ccco1)c1ccccc1NS(=O)(=O)c1cccs1 | 3.9
7 | CCC1CCCCN1CCNC(=O)CNS(=O)(=O)c1ccc2nc(C)sc2c1 (centres unmarked) | 10.5
8 | COCCCn1c(=N)c(C(=O)NCC2CCCO2)cc2c(=O)n3cccc(C)c3nc21 (centres unmarked) | -73.1
9 | CCCNC(=O)c1ccc(CNc2c(N3CCC(C(=O)OCC)CC3)c(=O)c2=O)cc1 | 3.8
10 | COCCNC(=O)C(=O)c1c(-c2ccccc2)[nH]c2ccccc12 | 1.69
11 | CC(C)Oc1ccc(/C(O)=C2/C(=O)C(=O)N(CCN3CCOCC3)C2c2ccccc2)cc1 (centres unmarked) | 13.6
12 | Cn1c(Cn2c(=O)sc3ccccc32)nnc1SCc1ccccc1F | -19.9
13 | c1ccc2c(c1)Sc1ccccc1-n1cnnc1-2 | -20.3
14 | c1ccc(CN(Cc2ccccc2)c2ncnc3c2nnn3Cc2ccccc2)cc1 | 7.63
15 | COc1ccccc1OCC(=O)Nc1ncc(C)s1 | -6.77
16 | Nc1ccc(C(=O)OCC(=O)c2cccc([N+](=O)[O-])c2)cc1 | 39.8
17 | CCOC(C(=O)OCCCN(CC)CC)(c1ccccc1)c1ccccc1.Cl | -11.5
18 | Cc1[nH]c2ccccc2c1/C=N/NC(=S)NC(C)C | 12.1
19 | O=C1c2ccccc2C(=O)N1CCCc1c[nH]c2ccc(Cl)cc12 | -19.3

Row | SMILES | hERG current change (%, negative = inhibition) at 10uM [%]
20 | CNC(=O)c1ccccc1NC(=O)c1cccc(S(=O)(=O)N2CCCCC2)c1 | -51.1
21 | Cc1ccc(Cn2c(CN3CCN(C(=O)c4ccco4)CC3)nc3c2c(=O)n(C)c(=O)n3C)cc1 | -54.2
22 | Cc1cc(C)nc(-n2nc(C)c3c(C(F)F)cc(C)nc32)n1 | 15.3
23 | Cc1ccc(S(=O)(=O)N(C)c2ccc(OCC(=O)Nc3nc4ccccc4s3)cc2)cc1 | 17.8
24 | CC(C)(C)C(=O)OCCn1c(=O)c2cc3c(=O)n(CCOC(=O)C(C)(C)C)c(=O)c3cc2c1=O | 25.5
25 | CCN(CC1CCCO1)C(=O)c1cc(COc2ccc(F)cc2F)on1 (centres unmarked) | -14.8
26 | COc1ccc(S(=O)(=O)N2CCCOC2CNC(=O)C(=O)NCCc2ccco2)cc1 (centres unmarked) | 4.42
27 | COC(=O)c1[nH]c2c(c1C)C(=O)CC(c1ccc(OC)c(OC)c1)C2 (centres unmarked) | -0.262
28 | COc1ccc(-c2ccc(SCC(=O)NC3CCCCC3)nn2)cc1OC | 16.4
29 | CCOC(=O)CC1=NN(c2ccccc2)C(=O)/C1=C\c1ccc(N(C)C)cc1 | 24.6
30 | CC(C)CN1CCC(=O)N([C@H](CSc2ccc(Br)cc2)Cc2ccccc2)CC1 | -43.2
31 | Cc1cnc(C(=O)NC2CC(C)(C)Cc3c2cnn3-c2cccc(F)c2)cn1 (centres unmarked) | -33.5
32 | COc1ccc(Cl)cc1C(=O)C1CCCN(CCO)C1 (centres unmarked) | -11.2
33 | Cc1cc(C)c[n+](CC(=O)c2ccc(C)c([N+](=O)[O-])c2)c1.[Br-] | -13.2
34 | Cc1ccc(OCCCCNC(C)(C)C)c([N+](=O)[O-])c1.O=C(O)C(=O)O | -4.42
35 | COc1ccc(C(=O)Nc2ccccc2C(N)=O)cc1 | -18.9
36 | CCOC(=O)N1CCN(Cc2nc3cc(NC(=O)c4ccco4)ccc3n2CC)CC1 | -58
37 | C=Cc1ccc2c(c1)N(C)C(=C)S2.I | 19.7
38 | CCOc1cc(C(=S)N2CCCC2)ccc1OC(=O)Cc1ccc(F)cc1 | 7.36

Row | SMILES | hERG current change (%, negative = inhibition) at 10uM [%]
39 | COC(=O)C1=C(C)N(Cc2cccnc2)C(=O)/C1=C\c1sccc1C | -79.2
40 | COc1cc(/C=C2/C(=O)N(c3ccc([N+](=O)[O-])cc3)N=C2N2CCOCC2)ccc1O | -42.2
41 | CCn1c(-c2ccc(Cl)cc2)n[nH]c1=S | 13.2
42 | CCN(CC)CCOC(=O)C(O)(c1ccccc1)c1ccccc1.Cl | -42.1
43 | COc1ccc(NC(=O)Cn2c(=O)oc3cc(S(=O)(=O)N4CCCC4)ccc32)cc1 | 5.26
44 | O=C(c1cc2c(s1)-c1ccccc1OC2)N1CCN(c2ccccc2)CC1 | 8.08
45 | O=C(NCc1ccccc1Cl)c1ccc2c(=O)n(CC3CCCO3)c(=S)[nH]c2c1 (centres unmarked) | 10.1
46 | COc1cc(Cc2ccc(N)c(OC)c2)ccc1N | 11.1
47 | S=c1[nH]nc(-c2ccccc2)n1/N=C/c1ccc(-c2ccccc2Cl)o1 | 25.4
48 | Cc1noc(C)c1COC(=O)CN(C)S(=O)(=O)c1ccc(Cl)cc1 | -14.4
49 | COc1ccccc1C(=O)C1CCCN(C(=O)c2cc(CC(C)C)nc(C)n2)C1 (centres unmarked) | -60.5
50 | COc1ccccc1NC(=O)c1c(C)oc2c1CCCC2 | 4.78
51 | CCOC(=O)Nc1ccc2c(c1)N(C(=O)C(C)N1CCCC1)c1ccccc1CC2.Cl (centres unmarked) | -60.2
52 | CCNCCNc1ccc(Cl)cc1[N+](=O)[O-].Cl | -20.3
53 | N#Cc1ccccc1NC(=O)COC(=O)CCc1ccccc1 | -14.9
54 | O=C(Cn1c(-c2cscn2)nc2ccccc21)Nc1ccc(Cl)cc1 | -7.59
55 | CN(C)S(=O)(=O)NCC1CCCN(Cc2ccc(-c3ccccc3)cc2)C1 (centres unmarked) | -50.8
56 | O=C(c1ccc(Cl)c(S(=O)(=O)N2CCOCC2)c1)N1CCN(c2ccccn2)CC1 | -44.2
